Compounds with a hit are over-represented: about 5.9% of the library has one in this group of screens.
GLP1R cytotox: qHTS of GLP-1 Receptor Inverse Agonists: Cytotox Screen; Potency, µM (doses to about 38.3 µM), for inactives: at the highest dose activity change, negative = inhibition, actives largely listed as inhibitors; 0.13% of 410,000 active; HEK293 cAMP-luciferase reporter cells, luminescence, 24 h;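 note: loss of luciferase light is scored as toxicity; % is set by controls: 0 for no effect and ±100 for the full control effect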
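Here, cytotoxicity is scored as loss of luminescence. The MLSMR collection was tested on cells seeded in medium containing 10% Nu serum, with a 24 hr compound exposure preceded by 12 hours of culture.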
GLP-1R inv ag: qHTS of GLP-1 Receptor Inverse Agonists (Inhibition Mode); Glucagon-like peptide 1 receptor (Homo sapiens), P43220; 1.6% of 410,000 active; Potency, µM (highest dose often 38.3 µM), inactives show top-dose activity change, negative = inhibition, usual class: inhibitors; HEK293 GLP-1R CRE-luciferase, luminescence, 24 h; GLP-1R form is constitutively active; note: % is set by controls: 0 for no effect and ±100 for the full control effect; nearly all actives have a fitted effect of over 55% in size
Target sequence (P43220 whole entry, looked up): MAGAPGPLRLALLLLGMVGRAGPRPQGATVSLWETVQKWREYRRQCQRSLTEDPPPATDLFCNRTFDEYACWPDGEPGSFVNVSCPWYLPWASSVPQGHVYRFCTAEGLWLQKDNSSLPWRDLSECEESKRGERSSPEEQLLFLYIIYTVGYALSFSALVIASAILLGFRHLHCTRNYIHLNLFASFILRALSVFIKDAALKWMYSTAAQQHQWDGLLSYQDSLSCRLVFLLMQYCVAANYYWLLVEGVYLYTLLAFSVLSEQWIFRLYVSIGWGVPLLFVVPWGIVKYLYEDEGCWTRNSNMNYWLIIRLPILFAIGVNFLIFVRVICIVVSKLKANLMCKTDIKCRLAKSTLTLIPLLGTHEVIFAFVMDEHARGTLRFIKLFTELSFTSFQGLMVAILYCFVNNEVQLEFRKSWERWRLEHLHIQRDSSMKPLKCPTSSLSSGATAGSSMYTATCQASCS
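HEK293 cells stably co-expressing a cAMP-responsive luciferase reporter and constitutively active GLP-1R were seeded, incubated 12 h, then exposed to compounds for 24 h at 37 C. Luminescence was read 12 min after detection reagent; inverse agonists lower signal.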
GLP-1R agonist: qHTS of GLP-1 Receptor Agonists; Glucagon-like peptide 1 receptor (Homo sapiens), P43220; HEK293 GLP-1R CRE-luciferase, luminescence, 4-6 h; cells express a hypersensitive GLP-1R form; Potency, µM (doses to about 45.6 µM), inactives show at the highest dose activation, most hits filed as activators; 0.007% of 380,000 active; AID 624172, 2012; note: % of control where 0% means no effect
RORg inh: qHTS for inhibitors of ROR gamma transcriptional activity | Nuclear receptor ROR-gamma (Mus musculus), P51450 | Drosophila S2 Gal4-RORgamma UAS-luciferase reporter, 20 h | Potency, µM (doses to about 53.6 µM), without a hit: at the highest dose activity change, negative = inhibition, actives largely listed as inhibitors | 5.4% of 310,000 active | AID 2551, 2010; note: % is set by controls: 0 for no effect and ±100 for the full control effect; nearly all actives have a fitted effect of over 60% in size
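Luminescence from a UAS-regulated Photinus luciferase reporter in stably transfected Drosophila Schneider cells is measured; decreased signal marks ROR gamma inhibition. Fusion expression is induced by 700 uM copper sulfate for 20 hr.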
Gal4-VP16 FLuc: VP16 counterscreen qHTS for inhibitors of ROR gamma transcriptional activity. AID 2546, 2010. 3.5% of 310,000 active. Drosophila S2 Gal4-VP16 UAS-luciferase, luminescence, 20 h. Potency, µM (top dose mostly 53.6 µM), without a hit: top-dose activity, negative = inhibition, actives largely listed as inhibitors;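 note: Gal4-VP16 expression switched on by copper sulfate through the metallothionein promoter; % is set by controls: 0 for no effect and ±100 for the full control effect; nearly all actives have a fitted effect of over 50% in size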
* marks the source's active call; other numbers are inactive results; ? = inconclusive; · = no result shown; [ ] = remark or other dose. Calls come from the whole dose curve; as a rule, active = well fitted curve in the direction sought with a large enough effect; inconclusive = small, poorly fitted or top-dose-only effect, or another doubt; inactive = no such curve, though single readings can be large; an effect the other way counts as inactive or inconclusive. Potency is the fitted concentration of half-maximal effect.

SMILES	GLP1R cytotox	GLP-1R inv ag	GLP-1R agonist	RORg inh	Gal4-VP16 FLuc
CCC(Oc1ccccc1)C(=O)Nc1nc2ccccc2[nH]1 (centres undefined)	-10.6%	?	-7.0%	10µM*	?
CCN(CC)c1ccc(-c2nn3c(-c4ccccc4OC)nnc3s2)cc1	?	-15.4%	0.9%	?	14.1µM*
C=CCc1cccc(/C=N/NC(=O)CCC(=O)Nc2ccc(C)cc2)c1O	-13.2%	?	-4.8%	1.58µM*	?
CN(C)C(=O)c1ccc(-c2nc(NCc3cccnc3)c3ccccc3n2)cc1	·	·	·	23.3%	1.1%
Oc1ccc(N=Nc2ccccc2-c2nn[nH]n2)c(O)c1	?	15.9%	-4.4%	15.8µM*	-16.6%
CC(C)CC(/C(O)=C(\C#N)c1nc2ccccc2[nH]1)N1C(=O)c2ccccc2C1=O (centres undefined)	11.2%	?	-10.7%	7.94µM*	20µM*
COC(=O)[C@@]12CCCCN1[C@H](c1ccc(-c3ccc(F)cc3)c(OC)c1)[C@@H]1C(=O)N(C)C(=O)[C@@H]12	-14.1%	10µM*	-1.4%	·	·
Cc1cccc(CNC(=O)c2ccc3oc(=O)n(Cc4ccccc4)c3c2)c1	-0.6%	?	·	·	·
O=[N+]([O-])c1ccc(Nc2c3ccccc3nc3ccccc23)cc1	4.0%[7.66 µM]	-24.6%[7.66 µM]	20.9%	22.4µM*	-6.5%
CCc1nnc(NC(=O)C2Cc3ccccc3CN2S(=O)(=O)c2c(C)c(C)cc(C)c2C)s1 (centres undefined)	-21.1%	-3.8%	2.1%	11.2µM*	-12.9%
COC(=O)N1C(=O)[C@@](c2ccccc2)(C2CCCC2)N1C(=O)OC	?	?	-0.5%	11.2µM*	-3.0%
COc1ccc2c(c1)c1c(c(=O)n(Cc3ccccc3)c(=O)n1Cc1cccc(Cl)c1)n2C	1.2%	7.2%	0.7%	·	·
COc1ccc(NC(=O)c2ccco2)cc1NC(=O)COc1ccc(C)cc1C	-7.4%	13.6%	0.7%	·	·
O=C(NC(=S)NCCc1ccccc1)c1ccccc1F	-9.9%	5.6%	11.5%	17.8µM*	?
Cc1ccccc1OCCNC(=S)Nc1ccccc1	?	?	23.9%	3.16µM*	5.62µM*
CC(=O)c1ccccc1[N+](=O)[O-]	·	·	·	-3.4%	16.7%
CSc1sccc1/C=N/NC(=O)c1ccncc1	1.2%	12.0%	12.2%	?	-27.5%
CCN(CC)S(=O)(=O)c1cccc(C(=O)Nc2cc(C)cc(C)c2)c1	10.4%	2µM*	4.4%	-2.1%	10.8%
CCc1ccccc1NC(=O)NC1CC2CCC(C1)N2Cc1cccs1 (centres undefined)	-4.1%	-25.9%	-0.1%	16.8%	-6.0%
CCCN1C(=O)C2(c3ccccc31)c1c(oc3ccccc3c1=O)C(=O)N2CCO (centres undefined)	-4.3%	-5.8%	·	·	·
N#CC1=C(N)C2=CCCC[C@H]2[C@H](c2ccc(Br)cc2)C1(C#N)C#N	20.9%	-32.8%	-2.4%	?	5.01µM*
CN(Cc1ccccc1)C(=S)NC(=O)C1CCCCC1	?	?	0.4%	-3.1%	15.5%
O=S(=O)(CCN1CCOCC1)c1ccc(Cl)cc1	9.5%	13.8%	12.7%	·	·
COc1cc(NC(=O)CSc2ncnc3sc4c(c23)CCC(C)C4)c(C(=O)O)cc1OC (centres undefined)	-8.7%	0.6%	-4.3%	11.2µM*	?
Cc1ccc(-c2csc(N(CCCN(C)C)C(=O)c3ccco3)n2)cc1	?	?	0.1%	0.631µM*	3.55µM*
SMILES	GLP1R cytotox	GLP-1R inv ag	GLP-1R agonist	RORg inh	Gal4-VP16 FLuc
CC(C)Oc1ccc(Cc2cnc(=S)[nH]c2N)cc1	-5.7%	13.4%	-3.3%	11.2µM*	-23.8%
CC(C)CC(=O)NC(=S)N(Cc1ccccc1)Cc1ccccc1	1.6%	?	0.4%	3.16µM*	6.31µM*
Cc1ccc(NC(=O)CSCc2cnn(-c3ccccc3)c2-n2cccc2)c(Cl)c1	22.3%	10µM*	·	·	·
Cc1ccccc1-c1nn2c(=O)cc(CN3CCN(C(=O)c4ccc(C(C)(C)C)cc4)CC3)nc2s1	-11.0%	0.5%	·	·	·
O=C(NC(=S)NCc1ccccc1)c1ccccc1[N+](=O)[O-]	-10.1%	?	10.7%	7.94µM*	15.8µM*
CCCCC(=O)Nc1nnc(C2=COCCO2)o1	-5.4%	19.6%	0.9%	12.6µM*	0.4%
C/C=C(/C)C(=O)O[C@H]1C[C@@]2(C)O[C@H]2[C@@H](OC(C)=O)C2(C)CC[C@@](O)(C(C)C)C12 (some centres undefined)	·	·	·	19.5%	10.0%
CCOCCCNC1=C(Cl)C(=O)c2ccccc2C1=O	-25.3%	?	-2.8%	-42.5%	?
C/C(=N\NC(=O)c1cc2ccccc2cc1O)c1ccccn1	-3.3%	12.6%	-3.8%	0.199µM*	0.126µM*
CCOC(=O)N1CCc2c(sc3c2c(=O)n(Cc2ccccc2)c(=O)n3Cc2cccc(Cl)c2)C1	-11.6%	6.2%	·	·	·
O=[N+]([O-])c1ccccc1/C=C/c1ccc2ccccc2n1	-11.5%	?	?	25.6%	1.9%
O=C1C[C@@H](O)[C@@H](O)[C@@H]2[C@H]3C(=O)N(c4ccc(F)cc4F)C(=O)[C@@H]3CC[C@@H]12	·	·	·	10.8%[10 µM]	4.3%[10 µM]
CCCCCCC(=O)Cc1cc(OC)c(OC)cc1/C=C(/C(C)=O)C(=O)OC	·	·	·	-6.6%[10 µM]	-2.7%[10 µM]
